Test results as given in PubChem BioAssay (NCI).
About 79,000 compounds went through this panel and 15% of them were active in at least one assay; those are over-represented in the sample as a whole. Activity calls are given as the source filed them. Cut-off read from the data, not from the text of the source: active = growth inhibition above about 70%; inactive = the rest.

How the values were obtained:
[1] = NCI Yeast Anticancer Drug Screen. Data for the rad52 strain (AID 147);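 note: 0% = growth of vehicle-treated control cultures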; settings: S. cerevisiae rad52 mutant growth inhibition, active compounds read high
Procedure, shortened: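 Genetically altered yeast (DNA damage repair defect) treated with compound; inhibition calculated relative to vehicle.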

[2] = NCI Yeast Anticancer Drug Screen. Data for the wt1 strain (AID 149);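 note: 0% = growth of vehicle-treated wt1 cultures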; settings: S. cerevisiae wt1 strain (SPY 50644) growth inhibition, active compounds read high
Procedure, shortened: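 wt1 strain grown with compound or vehicle; inhibition taken from the growth difference.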

[3] = NCI Yeast Anticancer Drug Screen. Data for the rad50EPP+ strain (AID 151);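 note: 0% = growth of vehicle-treated control cultures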; settings: S. cerevisiae rad50 mutant strain, active compounds read high
Procedure, shortened: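 Strain rad50EPP+; compound exposure; % growth inhibition vs vehicle.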

[4] = NCI Yeast Anticancer Drug Screen. Data for the rad50 strain (AID 155);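 note: 0% = growth of vehicle-only cultures of the same strain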; settings: S. cerevisiae rad50 strain growth inhibition, active compounds read high
Procedure, shortened: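 DNA repair mutant yeast, compound exposure, growth read-out; inhibition is taken relative to vehicle.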

[5] = NCI Yeast Anticancer Drug Screen. Data for the mec2-1 strain (AID 157); settings: S. cerevisiae mec2-1 strain, active compounds read high
Procedure, shortened: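 Cells of the genetically defined mec2-1 yeast strain are incubated with test compound. Inhibition of growth is calculated against vehicle-treated controls.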

[6] = NCI Yeast Anticancer Drug Screen. Data for the rad14 strain (AID 159);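 note: 0% = growth of vehicle-treated control cultures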; settings: S. cerevisiae rad14 strain growth inhibition, active compounds read high
Procedure, shortened: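 DNA repair-defective yeast, compound-exposed; % growth inhibition derived by comparison with vehicle-treated controls.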

[7] = NCI Yeast Anticancer Drug Screen. Data for the sgs1 mgt1 strain (AID 161);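 note: 0% = growth of cultures given vehicle only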; settings: S. cerevisiae sgs1 mgt1 strain, active compounds read high
Procedure, shortened: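 Test agents were incubated with a DNA-repair-mutant yeast strain. Growth was then read and compared against vehicle-treated controls.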

[8] = NCI Yeast Anticancer Drug Screen. Data for the CLN2oe strain (AID 163);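 note: 0% = growth of vehicle-only control cultures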; settings: S. cerevisiae CLN2oe strain, active compounds read high
Procedure, shortened: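 Strain altered in cell-cycle control, incubated with compound; growth compared to solvent-treated controls.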

[9] = NCI Yeast Anticancer Drug Screen. Data for the cln2 rad14 strain (AID 165);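 note: 0% = growth equal to vehicle treated cultures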; settings: S. cerevisiae cln2 rad14 strain, active compounds read high
Procedure, shortened: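 The screen exposed genetically defined yeast (cln2 rad14) to test compounds and scored growth inhibition relative to vehicle-treated controls.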

[10] = NCI Yeast Anticancer Drug Screen. Data for the bub3 strain (AID 167); settings: S. cerevisiae bub3 mutant strain, active compounds read high
Procedure, shortened: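 In this screen, a yeast mutant lacking normal mitotic checkpoint function is challenged with compound. Relative growth versus vehicle gives the inhibition value.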

[11] = NCI Yeast Anticancer Drug Screen. Data for the wt2 strain (AID 169);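 note: 0% = growth of vehicle-treated yeast cultures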; settings: S. cerevisiae wt2 strain growth inhibition, active compounds read high
Procedure, shortened: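 Steps: yeast strain treated with compound; growth recorded; inhibition calculated relative to cultures given vehicle alone.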

[12] = NCI Yeast Anticancer Drug Screen. Data for the mlh1 strain (AID 171);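 note: 0% = growth of vehicle-treated control cultures of the same strain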; settings: S. cerevisiae mlh1 strain growth inhibition, active compounds read high
Procedure, shortened: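 Yeast screen: mutant strain plus compound, growth scored against vehicle control wells.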

[13] = NCI Yeast Anticancer Drug Screen. Data for the sgs1 strain (AID 173);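 note: 0% = growth of vehicle-only control cultures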; settings: S. cerevisiae sgs1 mutant, active compounds read high
Procedure, shortened: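 Inhibition of yeast growth served as the measure. The mutant strain was treated with each compound, and growth was normalised to cultures receiving vehicle alone.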

[14] = NCI Yeast Anticancer Drug Screen. Data for the mlh1 rad18 strain (AID 175); settings: S. cerevisiae mlh1 rad18 strain growth inhibition, active compounds read high
Procedure, shortened: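 Compound-treated yeast growth, normalised to vehicle controls. Strain bears defined DNA repair mutations.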

[15] = NCI Yeast Anticancer Drug Screen. Data for the rad18 strain (AID 177); settings: S. cerevisiae rad18 mutant growth inhibition, active compounds read high
Procedure, shortened: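 Inhibition values reflect reduced yeast growth compared with vehicle-treated controls, using a strain engineered with a DNA damage repair defect.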

[16] = at 5.0 µM (retest, dose inferred, filed as 0.5)
[17] = at 50.0 µM (retest, dose inferred, filed as 5.0)

Measured: growth inhibition

Cc1onc(-c2ccccc2Cl)c1C1=N/C(=C/c2cc(Cl)cc(Cl)c2O)C(=O)O1
active: [1]; at 100.0 µM 70% | [2]; at 100.0 µM 74% | [4]; [17] 90% | [4]; at 50.0 µM 79.3% | [5]; [17] 90% | [7]; at 50.0 µM 78.6% | [9]; [16] 72% | [9]; at 50.0 µM 71.5% | [10]; at 50.0 µM 77.2% | [14]; at 50.0 µM 75.6%
inactive: [1]; at 1.2 µM -36% | [1]; at 3.7 µM -39% | [1]; at 11.0 µM -35% | [1]; at 33.0 µM -42% | [2]; at 1.2 µM -3% | [2]; at 3.7 µM -26% | [2]; at 11.0 µM -26% | [2]; at 33.0 µM -16% | [3]; at 1.2 µM -22% | [3]; at 3.7 µM -28% | [3]; at 11.0 µM 3% | [3]; at 33.0 µM -5% | [3]; at 100.0 µM -25% | [4]; at 1.2 µM -38% | [4]; at 3.7 µM -32% | [4]; [16] 33% | [4]; at 11.0 µM -35% | [4]; at 33.0 µM 2% | [4]; at 100.0 µM 69% | [5]; at 1.2 µM -32% | [5]; at 3.7 µM -35% | [5]; [16] 35% | [5]; at 11.0 µM -39% | [5]; at 33.0 µM -4% | [5]; at 50.0 µM 60% | [5]; at 100.0 µM 61% | [6]; at 1.2 µM -51% | [6]; at 3.7 µM -56% | [6]; at 11.0 µM -58% | [6]; at 33.0 µM -46% | [6]; at 100.0 µM 59% | [7]; [16] -9% | [7]; [17] 42% | [8]; at 1.2 µM -5% | [8]; at 3.7 µM -19% | [8]; at 11.0 µM -5% | [8]; at 33.0 µM 26% | [8]; at 100.0 µM 66% | [9]; [17] 60% | [10]; at 1.2 µM -55% | [10]; at 3.7 µM -40% | [10]; [16] 47% | [10]; at 11.0 µM -43% | [10]; at 33.0 µM -10% | [10]; [17] 65% | [10]; at 100.0 µM 68% | [11]; at 1.2 µM -12% | [11]; at 3.7 µM -12% | [11]; at 11.0 µM -18% | [11]; at 33.0 µM 11% | [11]; at 100.0 µM 62% | [12]; at 1.2 µM -39% | [12]; at 3.7 µM -42% | [12]; at 11.0 µM -27% | [12]; at 33.0 µM 3% | [12]; at 100.0 µM 49% | [13]; at 1.2 µM -19% | [13]; at 3.7 µM -39% | [13]; at 11.0 µM -23% | [13]; at 33.0 µM 11% | [13]; at 100.0 µM 69% | [14]; [16] 42% | [14]; [17] 46% | [15]; at 1.2 µM -46% | [15]; at 3.7 µM -50% | [15]; at 11.0 µM -44% | [15]; at 33.0 µM -21% | [15]; at 100.0 µM 58%

Cc1cc(OCc2ccccc2)ccc1[N+](=O)[O-]
active: [3]; at 100.0 µM 75% | [4]; [17] 85% | [5]; [17] 85% | [5]; at 100.0 µM 78% | [7]; [17] 88% | [7]; at 50.0 µM 74.6% | [8]; at 100.0 µM 71% | [9]; [17] 93% | [10]; [17] 95% | [12]; at 100.0 µM 82% | [13]; at 100.0 µM 88% | [14]; [17] 84%
inactive: [1]; at 1.2 µM 20% | [1]; at 3.7 µM 22% | [1]; at 11.0 µM 21% | [1]; at 33.0 µM 44% | [1]; at 100.0 µM 69% | [2]; at 1.2 µM 23% | [2]; at 3.7 µM -10% | [2]; at 11.0 µM 21% | [2]; at 33.0 µM 32% | [2]; at 100.0 µM 60% | [3]; at 1.2 µM -2% | [3]; at 3.7 µM -2% | [3]; at 11.0 µM 5% | [3]; at 33.0 µM 57% | [4]; at 1.2 µM 11% | [4]; at 3.7 µM 34% | [4]; [16] 50% | [4]; at 11.0 µM 29% | [4]; at 33.0 µM 31% | [4]; at 50.0 µM 37.2% | [4]; at 100.0 µM 50% | [5]; at 1.2 µM 2% | [5]; at 3.7 µM 15% | [5]; [16] 51% | [5]; at 11.0 µM 10% | [5]; at 33.0 µM 22% | [5]; at 50.0 µM 26.9% | [6]; at 1.2 µM -15% | [6]; at 3.7 µM 1% | [6]; at 11.0 µM 11% | [6]; at 33.0 µM 39% | [6]; at 100.0 µM 63% | [7]; [16] -5% | [8]; at 1.2 µM 9% | [8]; at 3.7 µM 23% | [8]; at 11.0 µM 11% | [8]; at 33.0 µM 32% | [9]; [16] 40% | [9]; at 50.0 µM 44.1% | [10]; at 1.2 µM -16% | [10]; at 3.7 µM -11% | [10]; [16] 33% | [10]; at 11.0 µM -5% | [10]; at 33.0 µM 12% | [10]; at 50.0 µM 55.6% | [10]; at 100.0 µM 51% | [11]; at 1.2 µM -11% | [11]; at 3.7 µM -11% | [11]; at 11.0 µM -7% | [11]; at 33.0 µM 9% | [11]; at 100.0 µM 47% | [12]; at 1.2 µM 21% | [12]; at 3.7 µM 15% | [12]; at 11.0 µM 3% | [12]; at 33.0 µM 16% | [13]; at 1.2 µM 11% | [13]; at 3.7 µM 16% | [13]; at 11.0 µM 6% | [13]; at 33.0 µM 38% | [14]; [16] 42% | [14]; at 50.0 µM 18.1% | [15]; at 1.2 µM -15% | [15]; at 3.7 µM -14% | [15]; at 11.0 µM -14% | [15]; at 33.0 µM 22% | [15]; at 100.0 µM 66%

c1ccc2c(c1)ccc1c3ccncc3ccc21
active: [1]; at 3.7 µM 80% | [1]; at 11.0 µM 99% | [1]; at 33.0 µM 99% | [1]; at 100.0 µM 95% | [2]; at 33.0 µM 99% | [2]; at 100.0 µM 97% | [3]; at 3.7 µM 86% | [3]; at 11.0 µM 98% | [3]; at 33.0 µM 98% | [3]; at 100.0 µM 92% | [4]; at 3.7 µM 74% | [4]; [16] 90% | [4]; at 11.0 µM 98% | [4]; at 33.0 µM 99% | [4]; [17] 94% | [4]; at 50.0 µM 97.8% | [4]; at 100.0 µM 93% | [5]; at 11.0 µM 85% | [5]; at 33.0 µM 99% | [5]; [17] 95% | [5]; at 50.0 µM 98.2% | [5]; at 100.0 µM 98% | [6]; at 11.0 µM 90% | [6]; at 33.0 µM 99% | [6]; at 100.0 µM 96% | [7]; [17] 97% | [7]; at 50.0 µM 98% | [8]; at 11.0 µM 93% | [8]; at 33.0 µM 99% | [8]; at 100.0 µM 96% | [9]; [17] 96% | [9]; at 50.0 µM 96% | [10]; at 11.0 µM 93% | [10]; at 33.0 µM 99% | [10]; [17] 96% | [10]; at 50.0 µM 97.1% | [10]; at 100.0 µM 98% | [11]; at 11.0 µM 80% | [11]; at 33.0 µM 99% | [11]; at 100.0 µM 96% | [12]; at 11.0 µM 83% | [12]; at 33.0 µM 99% | [12]; at 100.0 µM 96% | [13]; at 11.0 µM 96% | [13]; at 33.0 µM 99% | [13]; at 100.0 µM 94% | [14]; [17] 94% | [14]; at 50.0 µM 97.5%
inactive: [1]; at 1.2 µM 15% | [2]; at 1.2 µM -6% | [2]; at 3.7 µM -3% | [2]; at 11.0 µM 47% | [3]; at 1.2 µM 35% | [4]; at 1.2 µM 12% | [5]; at 1.2 µM 3% | [5]; at 3.7 µM 4% | [5]; [16] -15% | [6]; at 1.2 µM 9% | [6]; at 3.7 µM 15% | [7]; [16] -15% | [8]; at 1.2 µM 0% | [8]; at 3.7 µM 13% | [9]; [16] -11% | [10]; at 1.2 µM 8% | [10]; at 3.7 µM 35% | [10]; [16] 16% | [11]; at 1.2 µM -3% | [11]; at 3.7 µM 0% | [12]; at 1.2 µM 4% | [12]; at 3.7 µM 2% | [13]; at 1.2 µM -3% | [13]; at 3.7 µM 12% | [14]; [16] -4%
